ALOX15B inhib: inhibitors of human 15-lipoxygenase 2 (ALOX15B). Potency, µM (series often up to 57.1 µM), most hits filed as inhibitors. purified 15hLO-2, xylenol orange hydroperoxide absorbance. 110,000 compounds, 0.56% hits; further: nearly all actives have a fitted effect of over 60% in size
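Enzyme 50 nM, AA 45 uM, 25 mM Hepes pH 7.5 + 0.01% Triton X-100; cpd preinc 15 min RT, rxn 90 min RT; stop/detect with 200 uM XO + 300 uM Fe(II) in 50 mM H2SO4, 30 min; A573/A405.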
ALOX12 inhib: 12-hLO (ALOX12) enzyme inhibition; P18054; Potency, µM (highest dose often 57.1 µM), usual class: inhibitors; purified 12-hLO, xylenol orange hydroperoxide absorbance; 150,000 compounds, 0.12% hits; further: nearly all actives have a fitted effect of over 55% in size
Target sequence (P18054 whole entry, looked up): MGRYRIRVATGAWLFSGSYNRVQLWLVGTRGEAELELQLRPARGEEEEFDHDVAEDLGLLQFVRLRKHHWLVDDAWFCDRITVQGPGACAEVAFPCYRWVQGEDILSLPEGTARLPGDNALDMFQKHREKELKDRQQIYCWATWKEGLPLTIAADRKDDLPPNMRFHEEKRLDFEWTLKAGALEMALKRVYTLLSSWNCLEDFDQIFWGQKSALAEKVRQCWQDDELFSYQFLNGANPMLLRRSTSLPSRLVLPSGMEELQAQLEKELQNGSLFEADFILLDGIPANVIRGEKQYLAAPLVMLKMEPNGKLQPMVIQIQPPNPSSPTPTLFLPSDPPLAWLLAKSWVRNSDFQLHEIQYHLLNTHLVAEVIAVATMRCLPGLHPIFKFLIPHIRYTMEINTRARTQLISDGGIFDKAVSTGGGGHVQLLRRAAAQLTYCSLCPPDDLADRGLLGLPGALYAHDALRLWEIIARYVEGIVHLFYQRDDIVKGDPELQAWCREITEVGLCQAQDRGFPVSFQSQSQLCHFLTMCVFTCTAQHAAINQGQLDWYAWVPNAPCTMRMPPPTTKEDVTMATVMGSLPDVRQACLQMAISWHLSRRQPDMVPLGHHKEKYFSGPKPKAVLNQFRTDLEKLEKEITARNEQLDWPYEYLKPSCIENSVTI
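Hydroperoxide formation by human 12-lipoxygenase from 40 uM arachidonic acid was followed colorimetrically via ferric-xylenol orange complex, using the 573/405 nm absorbance ratio. Enzyme concentration was 150 nM, with 30 min reaction at room temperature.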
A number is an active result; 0 = inactive; ? = inconclusive; - = not tested or not shown; [ ] = remark or other dose. Many of the other results were omitted from the sample, so hits are more common in it than they were. The call rests on the fitted dose curve; in most records, active means well fitted curve in the direction sought with a large enough effect; inconclusive means small, poorly fitted or top-dose-only effect, or another doubt; inactive means no such curve, though single readings can be large; an effect the other way counts as inactive or inconclusive.

SMILES	ALOX15B inhib	ALOX12 inhib
COc1ccc(/C=N/NC(=O)c2cc(-c3ccc(Cl)cc3)n[nH]2)cc1OC	-	0
COc1ccc(NC2CC(=O)N(C(C)C)C2=O)cc1 (stereo not given)	0	0
CCOc1cc(-c2cc(-c3ccc(C)o3)nc(N)c2C#N)ccc1O	?	0
N#C/C(=C/c1ccc(N2CCCCC2)cc1)c1cccc(F)c1	-	0
COC(=O)C1=C(C(=O)OC)[C@@H]2N(Cc3ccccc3)c3ccccc3[C@@]23C[C@@H](C(=O)OC)N(S(=O)(=O)c2ccc([N+](=O)[O-])cc2)C3=N1	-	0[11.4 µM]
CN1/C(=C\C(=S)NC(=O)c2cccc(Br)c2)C(C)(C)c2ccccc21	-	14µM
O=C(O)C1=CC(=C(c2ccc(O)c(C(=O)O)c2)c2ccc(O)c(C(=O)O)c2)C=CC1=O	7.9µM	?
CN1c2cccc3cccc(c23)N(C)C1(C)C	16µM	0
O=C(CC1(O)C(=O)c2ccccc2C1=O)c1ccccc1	-	0
c1ccc(C2=Nc3ccccc3SC2c2nc3ccccc3[nH]2)cc1 (stereo not given)	25µM	?
CCc1ccc(C2CC(=O)N3CN(c4ccccc4)CSC3=C2C#N)cc1 (stereo not given)	7.9µM	?
COC(=O)[C@@H](NC(=O)N1CCc2nc(-c3ccccc3)c3c(c2C1)CO[C@@H](C)C3)C(C)C	-	0[11.4 µM]
COc1ccc(/C=N/NC(=O)C(=O)/C=C2\NC3(CCCC3)Cc3ccccc32)cc1	-	0
COc1ccc(CC(N)C(=O)N[C@H]2[C@@H](O)[C@H](n3cnc4c(N(C)C)ncnc43)O[C@@H]2CO)cc1 (stereo not given in full)	0[0.0915 µM]	0[0.00818 µM]
CCOc1ccccc1N1CCN(c2nc3ccccc3nc2C(C#N)C(=O)OC)CC1 (stereo not given)	0	0
COc1ccc(NC(=O)CSc2nc3ccccc3c3nc4ccccc4n23)cc1	-	0
N#Cc1cc2c([nH]c1=S)CCCCCC2	25µM	?
CCCCC[C@H](CC(=O)NO)C(=O)N[C@@H](C(=O)N1CCC[C@H]1CO)C(C)C	0	0
CCCCc1nc2c(c3c1C[C@H](C)OC3)CN(S(=O)(=O)c1ccccc1C(=O)OC)CC2	-	0[11.4 µM]
CC#CCN1c2ccccc2[C@]23C[C@@H](C(=O)OC)N(S(=O)(=O)c4ccc(Br)cc4)C2=NC(C(=O)OC)=C(C(=O)OC)[C@H]13	-	0[11.4 µM]
CN(Cc1ccccc1)C(=O)[C@H](Cc1ccc2ccccc2c1)NC(=O)[C@@H]1C[C@@H](O)CN1C(=O)c1cn(C)c2ccccc12	?	0[0.00818 µM]
CC1=C/C(=C(/c2ccc(O)c(C)c2)c2ccccc2C(=O)O)C=CC1=O	0[11.4 µM]	0[11.4 µM]
COc1ccc(N2CSC3=C(C#N)C(c4cc(OC)ccc4OC)CC(=O)N3C2)c(OC)c1 (stereo not given)	10µM	?
CC(C)N1C(=O)CC(Nc2ccc(N3CCOCC3)cc2)C1=O (stereo not given)	25µM	?
COc1ccc(/C=N/NC(=S)NCc2ccccc2)cc1OC	-	0
SMILES	ALOX15B inhib	ALOX12 inhib
COC(=O)C[C@H]1c2ccccc2[C@H]2C(=C[C@@H](C)[C@H]3C(=O)N(O)C(=O)[C@H]32)N1C(=O)OC	-	0[11.4 µM]
CCOC(=O)C1=C(c2ccccc2)NC(=S)NC1c1cccc([N+](=O)[O-])c1 (stereo not given)	-	0
CCCCc1ccc(C2C(C#N)=C(N)SC(N)=C2C#N)s1	13µM	?
O=C(CSc1nnnn1-c1ccccc1)CC(=O)Nc1ccc(Cl)cc1	0	10µM
N#Cc1cccc(NC(=O)CSc2ccccc2)c1	0	0
CCn1c(C)cc(/C=C2\SC(=O)N(CC(=O)Nc3ccc(C)c(C)c3)C2=O)c1C	?	0
COc1ccc(CCN2C(=O)CC(N3CCOCC3)C2=O)cc1OC (stereo not given)	-	0
O=C(NCc1ccc2[nH]c3c(c2c1)CCCC3)N1CCOCC1	0	0
O=C1[C@@H]2[C@@H]3C=C[C@H]([C@@H]2C(=O)N1CN1CCSCC1)[C@@H]1[C@@H]2C(=O)N(CN4CCSCC4)C(=O)[C@@H]2[C@H]31	0[11.4 µM]	0[11.4 µM]
CCOC(=O)C1=C(c2ccccc2)NC(=S)NC1c1cc([N+](=O)[O-])ccc1OC (stereo not given)	25µM	0
COc1c2c(nc3ccccc13)O[C@@H]([C@@](C)(O)CO)C2	0	0
Cc1ccc(S(=O)(=O)C(C#N)c2nc3ccccc3nc2N2CCCC2)cc1 (stereo not given)	?	28.2µM
S=C(NCc1ccco1)Nc1cccc(Cl)c1	0	0
O=C(Nc1ccccc1)c1ccc(Cc2nc3ccccc3[nH]2)cc1	-	0
O=C(NC(=S)Nc1ccccc1)c1ccc(-c2ccccc2)cc1	-	0
OCc1ccccc1N=c1ssnc1Cl	?	0
Cn1c(O)c(N=N/C(=N/c2ccccn2)c2ccccn2)c2cc(Br)ccc21	-	0
Oc1c(Cl)cc(Cl)c(Cl)c1Cl	0	0
CCOc1ccccc1NC(=S)NC(=O)CCCOc1ccc(Cl)cc1Cl	16µM	?
O=[N+]([O-])c1cc(Cc2cc([N+](=O)[O-])c3cccnc3c2O)c(O)c2ncccc12	0[11.4 µM]	0[11.4 µM]
C[C@@]12CC[C@H]3[C@H](CC=C4C[C@@H](O)CC[C@@]43C)[C@@H]1CC[C@@H]2N(CCO)CCO	0[11.4 µM]	0[11.4 µM]
Cc1scc(-c2n[nH]c(=S)n2C(C)c2ccccc2)c1C (stereo not given)	-	0
CC(C)(C)c1cc(/C=C(\C#N)C(N)=S)cc(C(C)(C)C)c1O	13µM	0
COC(=O)C1=C(C(=O)OC)[C@@H]2N(C)c3ccccc3[C@@]23C[C@@H](C(=O)OC)N(S(=O)(=O)c2ccc(C(F)(F)F)cc2)C3=N1	-	0[11.4 µM]
CC(C)(C)NC(=S)Nc1ccc(Br)cc1	0	0
SMILES	ALOX15B inhib	ALOX12 inhib
O=C1OC2(c3cc(Br)c(O)c(Br)c3Oc3c2cc(Br)c(O)c3Br)c2c(Cl)c(Cl)c(Cl)c(Cl)c21	?	0
Cc1ccc(-n2sc3ccccc3c2=O)cc1S(=O)(=O)N1CCCCC1	0.631µM	3.16µM
COc1ccc(CCN2C(=O)CC(Nc3ccc(N4CCOCC4)cc3)C2=O)cc1OC (stereo not given)	25µM	?
Oc1c(Cl)cc(C(c2cc(Cl)c(O)c(Cl)c2)C(c2cc(Cl)c(O)c(Cl)c2)c2cc(Cl)c(O)c(Cl)c2)cc1Cl	4µM	0[11.4 µM]
S=C(NCCc1ccc(Cl)cc1)Nc1ccc(Cl)cc1Cl	-	11µM
Cc1ccc(-c2cc(-c3ccc(Cl)cc3)c(C#N)c(N)n2)o1	6.31µM	11.2µM
C[C@H]1Cc2c(-c3ccccc3)nc3c(c2CO1)CN(C(=O)c1cc(I)ccc1F)CC3	-	0[11.4 µM]
COc1ccc(CNc2ncnc3ccc(-c4c(C)noc4C)cc23)c(OC)c1	0	-
S=C(NCc1ccc(Cl)cc1)Nc1ccc(Cl)cc1Cl	-	0
Fc1ccc(Nc2nc(-c3ccoc3)nc3ccccc23)cc1	0	-
CCCSc1nc(C)c(-c2csc(C(C#N)=C3CCCC3)n2)cc1C#N	10µM	0
CCOc1ccccc1OCC(=O)Nc1ccc(Cl)cc1Cl	0	0
CC1=C(C#N)c2nc(N)c(C#N)c(C)c2/C1=C\c1ccc(C)cc1	25µM	0
CCOc1cc(/C=C2\SC(=S)N(Nc3ccccc3)C2=O)ccc1O	13µM	?
O=C1CC(=O)N(c2ccccc2)N1c1ccccc1	-	0
COC(=O)CC1c2ccccc2C=C(/C=C/c2ccc3c(c2)OCO3)N1C(=O)OC (stereo not given)	-	0[11.4 µM]
COc1ccc(-c2nc(-c3ccccc3)c(NC(C)C)o2)cc1	-	0
COc1ccc(OC)c(S(=O)(=O)Nc2ccc(Oc3ccccc3)cc2)c1	0	?
CCN(CC)CCCC(C)n1c(-c2ccccc2)nc2c(NC3CCCCC3)nc(C)nc21 (stereo not given)	0	0
